Measured values published in PubChem BioAssay (Tox21).
Records with an inconclusive call do not appear. Activity calls are given as the source filed them. Unless noted, calls follow the shape of the dose curve; as a rule, active = well fitted curve in the direction sought with a large enough effect in the repeat runs; inconclusive = weak or mixed curves; inactive = no such curve, though single readings can be large; an effect the other way counts as inactive or inconclusive.

How the values were obtained:
[1] = qHTS assay to identify small molecule agonists of the hypoxia (HIF-1) signaling pathway (AID 1224846; active = well fitted activation curve with a large enough effect in the signal ratio in the repeat runs, not every such curve was filed as active; the % refers to the signal ratio)
Outline: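 In ME-180 cells bearing an HRE-bla construct, 17 h treatment with DMSO-dissolved compounds at 37C was followed by CCF4-AM loading to quantify reporter induction.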

[2] = qHTS assay to identify small molecule agonists of H2AX - cell viability counter screen (AID 1224847; calls by dose curve;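 also: wild-type CHO-K1 cells; top concentration of the series differs between compounds; nearly all actives have a fitted effect of over 30% in size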)
Outline: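 CHO-K1 cells plated overnight at 37C, then exposed 3 h at 37C to compounds at 15 concentrations (0.76% DMSO final). Viability by CellTiter-Glo luminescence after 30 min at room temperature.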

[3] = qHTS assay to identify small molecule antagonists of the estrogen related receptor (ERR) signaling pathway from Tox21 library (AID 1224848); also: nearly all actives have a fitted effect of over 50% in size; also: potency is read from the fitted curve at half-maximal effect
Outline: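 Quantitative high-throughput format: ERR reporter cells (2,000/well) pre-incubated 6 h, treated 18 h at 37 C with compounds in DMSO alongside positive and negative controls, then read by ONE-Glo luminescence.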

[4] = qHTS assay to identify small molecule agonists of the estrogen related receptor (ERR) signaling pathway from Tox21 library (AID 1224849; calls by dose curve; also: nearly all actives have a fitted effect of over 15% in size); settings: ERR reporter cell line, ONE-Glo luciferase, 18 h; at 92.4 µM (top of the series) unless noted
Outline: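 Reporter cells (ERR, NTP source) treated with Tox21 10K compounds 18 h, 37 C. Readout: ONE-Glo luminescence, 30 min RT.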

[5] = qHTS RealTime-Glo MT Cell Viability Assay in HepG2 cells - 24 hour (AID 1224867); also: nearly all actives have a fitted effect of over 50% in size
Outline: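 HepG2 suspension premixed with RealTime-Glo reagents is plated at 600 cells per well and left 5 h at 37 C/5% CO2. Compounds in DMSO then go in, and bioluminescence reflecting viable cell number is recorded over 40 h.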

[6] = qHTS RealTime-Glo MT Cell Viability Assay in HEK293 cells - 32 hour (AID 1224868); also: nearly all actives have a fitted effect of over 50% in size; also: potency is read from the fitted curve at half-maximal effect; as to activity change, negative = cytotoxic: top concentration of the series differs between compounds
Outline: (§1)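 Reads taken at 0, 8, 16, 24, 32 and 40 h from the same wells. HEK293 cells (600/well) carried RealTime-Glo reagents from seeding, with compound added after a 5 h settle at 37 C.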

[7] = A CellTox Green Cytotoxicity Assay to monitor cytotoxicity in HEK293 cells - 0 hour (AID 1224869); also: nearly all actives have a fitted effect of over 50% in size
Outline: (§2)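 Homogeneous no-lysis format: HEK293 cell suspension mixed with CellTox Green reagent, seeded, incubated 5 h at 37 C/5% CO2, then dosed by pintool with compound in DMSO.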

[8] = qHTS RealTime-Glo MT Cell Viability Assay in HepG2 cells - 40 hour (AID 1224870); also: nearly all actives have a fitted effect of over 50% in size
Outline: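 HepG2 cells (600/well) mixed with RealTime-Glo MT reagent, settled 5 h at 37 C/5% CO2 before compound addition. Nonlytic NanoLuc luminescence from viable-cell prosubstrate reduction read repeatedly during 40 h treatment at 37 C.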

[9] = A CellTox Green Cytotoxicity Assay to monitor cytotoxicity in HEK293 cells - 40 hour (AID 1224871); also: nearly all actives have a fitted effect of over 45% in size
Outline: as §2

[10] = qHTS RealTime-Glo MT Cell Viability Assay in HEK293 cells - 16 hour (AID 1224872)
Outline: as §1
% is scaled to controls: 0 for no effect and ±100 for the full control effect.

CCCC(=O)OCC(COC(=O)CCC)OC(=O)CCC
inactive: outcome [1] | Potency [2] | Potency [3] | activity change, positive = activation [4] -2.08% | Potency [5] | Potency [6] | Potency [7] | Potency [8] | Potency [9] | Potency [10]

CO[Si](CCCNCCNCCN)(OC)OC
inactive: outcome [1] | Potency [2] | Potency [3] | activity change, positive = activation [4] 2.38% | Potency [5] | Potency [6] | Potency [7] | Potency [8] | Potency [9] | Potency [10]

CCCCCCCCCCCCCCCC
inactive: outcome [1] | Potency [2] | Potency [3] | activity change, positive = activation [4] 3.33% | Potency [5] | Potency [6] | Potency [7] | Potency [8] | Potency [9] | Potency [10]

c1cc[nH]c1
inactive: outcome [1] | Potency [2] | Potency [3] | activity change, positive = activation [4] -5.69% | Potency [5] | Potency [6] | Potency [7] | Potency [8] | Potency [9] | Potency [10]

CCCCCCCOC(=O)c1ccccc1C(=O)OCCCCCCC
inactive: outcome [1] | Potency [2] | Potency [3] | activity change, positive = activation [4] 1.61% | Potency [5] | Potency [6] | Potency [7] | Potency [8] | Potency [9] | Potency [10]

CN1CN(C)CN(C)C1
inactive: outcome [1] | Potency [2] | Potency [3] | activity change, positive = activation [4] 7.33% | Potency [5] | Potency [6] | Potency [7] | Potency [8] | Potency [9] | Potency [10]

C=CC(=C)CC/C=C(\C)CCC=C(C)C
inactive: activation [1] -0.763% [at 15.8 µM] | activity change, negative = cytotoxicity [2] 2.41% [at 31.6 µM] | activity, negative = inhibition [3] -7.19% [at 19 µM] | activity change, positive = activation [4] -3.55% [at 19 µM] | activity change, negative = cytotoxicity [5] 0.599% [at 15.8 µM] | activity change, negative = cytotoxic [6] -12.8% [at 15.8 µM] | cytotoxicity [7] 0.448% [at 15.8 µM] | activity change, negative = cytotoxic [8] -6.2% [at 15.8 µM] | cytotoxicity increase [9] 4.27% [at 15.8 µM] | activity change, negative = cytotoxicity [10] -2.14% [at 15.8 µM]

CCc1cccc(CC)c1NC(=O)C(=O)O
inactive: outcome [1] | Potency [2] | Potency [3] | activity change, positive = activation [4] -1.7% | Potency [5] | Potency [6] | Potency [7] | Potency [8] | Potency [9] | Potency [10]

CCCCOC(=O)C(C)CC (stereo not given)
inactive: outcome [1] | Potency [2] | Potency [3] | activity change, positive = activation [4] 6.06% | Potency [5] | Potency [6] | Potency [7] | Potency [8] | Potency [9] | Potency [10]

CCC1CCCCC1
inactive: outcome [1] | Potency [2] | Potency [3] | activity change, positive = activation [4] 11.4% | Potency [5] | Potency [6] | Potency [7] | Potency [8] | Potency [9] | Potency [10]

CC(COC(=O)c1ccccc1)OC(=O)c1ccccc1 (stereo not given)
inactive: outcome [1] | Potency [2] | Potency [3] | activity change, positive = activation [4] 6.72% | Potency [5] | Potency [6] | Potency [7] | Potency [8] | Potency [9] | Potency [10]

Cn1cccc1
inactive: outcome [1] | Potency [2] | Potency [3] | activity change, positive = activation [4] -4.51% | Potency [5] | Potency [6] | Potency [7] | Potency [8] | Potency [9] | Potency [10]

CC(C)c1ccccc1N
inactive: outcome [1] | Potency [2] | Potency [3] | activity change, positive = activation [4] 3.39% | Potency [5] | Potency [6] | Potency [7] | Potency [8] | Potency [9] | Potency [10]

CC1(C)C(=O)N(Br)C(=O)N1Br
inactive: outcome [1] | Potency [2] | Potency [3] | activity change, positive = activation [4] 3.41% | Potency [5] | Potency [6] | Potency [7] | Potency [8] | Potency [9] | Potency [10]

O=S(=O)(O)c1cc(S(=O)(=O)O)c2ccc3c(S(=O)(=O)O)cc(S(=O)(=O)O)c4ccc1c2c43
inactive: activation [1] -0.0206% [at 15.8 µM] | activity change, negative = cytotoxicity [2] 4.65% [at 31.6 µM] | activity, negative = inhibition [3] 17.9% [at 19 µM] | activity change, positive = activation [4] 9.26% [at 19 µM] | activity change, negative = cytotoxicity [5] 3.52% [at 15.8 µM] | activity change, negative = cytotoxic [6] 2.34% [at 15.8 µM] | cytotoxicity [7] -7.26% [at 15.8 µM] | activity change, negative = cytotoxic [8] 8.14% [at 15.8 µM] | cytotoxicity increase [9] -6.93% [at 15.8 µM] | activity change, negative = cytotoxicity [10] 1.53% [at 15.8 µM]

CCc1c(C(=O)O)c(=O)cnn1-c1ccc(Cl)cc1
inactive: outcome [1] | Potency [2] | Potency [3] | activity change, positive = activation [4] 3.84% | Potency [5] | Potency [6] | Potency [7] | Potency [8] | Potency [9] | Potency [10]

C=C(C)CCCC
inactive: outcome [1] | Potency [2] | Potency [3] | activity change, positive = activation [4] 6.79% | Potency [5] | Potency [6] | Potency [7] | Potency [8] | Potency [9] | Potency [10]

CCc1c(Br)c(Br)c(Br)c(Br)c1Br
inactive: outcome [1] | Potency [2] | Potency [3] | activity change, positive = activation [4] -5.33% | Potency [5] | Potency [6] | Potency [7] | Potency [8] | Potency [9] | Potency [10]

CCO[Si](C)(C)OCC
inactive: outcome [1] | Potency [2] | Potency [3] | activity change, positive = activation [4] -0.643% | Potency [5] | Potency [6] | Potency [7] | Potency [8] | Potency [9] | Potency [10]

C=C/C=C/C=C/CCCCC
inactive: activation [1] 0.434% [at 15.8 µM] | activity change, negative = cytotoxicity [2] -1.43% [at 31.6 µM] | activity, negative = inhibition [3] 3.04% [at 19 µM] | activity change, positive = activation [4] 1.56% [at 19 µM] | activity change, negative = cytotoxicity [5] -0.964% [at 15.8 µM] | activity change, negative = cytotoxic [6] 0.818% [at 15.8 µM] | cytotoxicity [7] -0.619% [at 15.8 µM] | activity change, negative = cytotoxic [8] 24.6% [at 15.8 µM] | cytotoxicity increase [9] 10.9% [at 15.8 µM] | activity change, negative = cytotoxicity [10] 13.8% [at 15.8 µM]

O=S(=O)(O)CCCN1CCOCC1
inactive: outcome [1] | Potency [2] | Potency [3] | activity change, positive = activation [4] -0.481% | Potency [5] | Potency [6] | Potency [7] | Potency [8] | Potency [9] | Potency [10]

COc1ccc2sc(C(=O)Nc3nnn[nH]3)c(OC(C)C)c2c1
active: Potency [3] 24.2 µM | Potency [6] 27.4 µM
inactive: outcome [1] | Potency [2] | activity change, positive = activation [4] -42.5% | Potency [5] | Potency [7] | Potency [8] | Potency [9] | Potency [10]
